Sfp PPTase inh = blocks B. subtilis Sfp PPTase activity; Q9F4F7; Potency, µM, for the others: largest response in the series, negative = inhibition, most hits filed as inhibitors; AID 1490; 310,000 tested, 3.5% active; Biochemical Sfp PPTase activity, qHTS;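 note: the enzyme is Sfp with the accession as filed and its product quenches rhodamine fluorescence; potency is the fitted concentration of half-maximal effect; 0% = enzyme reaction without inhibitor and -100% = no enzyme wells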
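Reaction rates are the 30-min fluorescence difference (ex 525, em 598 nm) in wells containing 15 nM Sfp, 5 uM rhodamine-CoA and 12.5 uM BHQ-2-YbbR at pH 7.6 with 10 mM MgCl2.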
Tau ThT inhib = inhibitors of human tau fibril formation, thioflavin T binding; recombinant tau K18 P301L, heparin-induced fibrillization, ThT fluorescence; P10636; AID 1460; 270,000 tested, 2.1% active; Potency, µM (doses to about 57.4 µM), for the others: top-dose activity, negative = inhibition, hits mostly inhibitors; note: potency is the fitted concentration of half-maximal effect; nearly all actives have a fitted effect of over 55% in size
Target sequence (P10636 561-689 P618L limits assumed): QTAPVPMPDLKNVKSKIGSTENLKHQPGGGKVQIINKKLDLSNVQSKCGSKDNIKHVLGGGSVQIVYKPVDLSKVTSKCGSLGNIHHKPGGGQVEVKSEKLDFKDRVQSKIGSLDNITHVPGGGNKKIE
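Tau K18 P301L fragment (15 uM unlabeled plus 0.24 uM Alexa 594-labeled) in 100 mM sodium acetate pH 7 with compound, fibrillization induced by 20 uM heparin for 6 hr at 37 C. Thioflavin T (30 uM) added, fluorescence read after 1 hr (ex 450, em 510 nm).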
Tau fluor cs = counter-screen for tau fibril formation inhibitors. tau K18 P301L Alexa594 fluorescence, heparin fibrillization. Potency, µM (top dose mostly 57.7 µM), for the others: at the highest dose activity change, negative = decrease. AID 1463. 280,000 tested, 0.93% active; note: potency is the fitted concentration of half-maximal effect; nearly all actives have a fitted effect of over 55% in size
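Human K18 P301L tau (15 uM unlabeled plus 0.24 uM Alexa 594-labeled, final) in 100 mM sodium acetate pH 7 was mixed with compound and 20 uM heparin and incubated 6 hr at 37 C.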
Tau FP inhib = inhibitors of human tau fibril formation. P10636. K18 P301L tau heparin fibrillization, Alexa594 FP, 6 h. Potency, µM (top dose mostly 57.7 µM), for the others: at the highest dose activity, negative = inhibition, hits mostly inhibitors. 280,000 tested, 0.39% active. AID 1468; note: potency is the fitted concentration of half-maximal effect; nearly all actives have a fitted effect of over 55% in size
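Heparin (20 uM) drove fibril formation of recombinant tau K18 P301L, 15 uM unlabeled with 0.24 uM Alexa 594 label, for 6 hr at 37 C in 100 mM sodium acetate pH 7. Fluorescence polarization (555/632 nm) read 1 hr after 30 uM ThT.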
G9a block = G9a (human) methyltransferase inhibition; 350,000 tested, 8.8% active; Q96KQ7; Potency, µM (top dose mostly 102 µM), for the others: at the highest dose activity, negative = inhibition, most hits filed as inhibitors; G9a H3K9 monomethylation, AlphaScreen, 2 h; AID 504332; note: potency is the fitted concentration of half-maximal effect; nearly all actives have a fitted effect of over 75% in size
Target sequence (Q96KQ7 913-1193 limits assumed): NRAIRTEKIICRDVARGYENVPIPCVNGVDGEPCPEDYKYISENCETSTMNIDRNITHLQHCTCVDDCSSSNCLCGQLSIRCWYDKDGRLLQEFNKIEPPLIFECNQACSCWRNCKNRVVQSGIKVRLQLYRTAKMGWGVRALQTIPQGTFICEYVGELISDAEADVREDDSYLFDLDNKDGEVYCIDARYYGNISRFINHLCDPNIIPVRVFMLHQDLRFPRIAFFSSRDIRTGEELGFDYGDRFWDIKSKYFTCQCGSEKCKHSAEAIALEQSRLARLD
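Quantitative HTS format: methyltransferase activity on a biotin-tagged H3K9 peptide is measured by AlphaScreen, using a rabbit anti-monomethyl-H3K9 antibody with streptavidin donor and anti-IgG acceptor beads. Final levels are 20 nM enzyme, 500 nM peptide, 20 uM SAM; 2 h RT.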
Coupling enz = inhibits coupling enzyme system, counter-screen for aldolase hits. coupling enzyme system counterscreen, AmpLite Red fluorescence. activity change, negative = inhibition, % at 58.2 µM, hits read low. 290,000 tested, 0.67% active. AID 2472; in the data active = activity change below about -30%
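First, compound is pin-transferred into glyceraldehyde-3-phosphate coupling-enzyme reagent at 57.5 uM final and held 10 min at RT. Next, substrate, coupling system and AmpLite Red are added. After 20 min RT, fluorescence (525/598 nm) is read.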
* marks the source's active call; other numbers are inactive results; ? = inconclusive; · = not tested or not shown; ! = a repeat was not active; [ ] = another dose, or the depositor's remark. This is a sample that favours compounds with a hit; in the whole collection about 11% have one here. Unless noted, calls come from the whole dose curve; as a rule, active = well fitted curve in the direction sought with a large enough effect; inconclusive = small, poorly fitted or top-dose-only effect, or another doubt; inactive = no such curve, though single readings can be large; an effect the other way counts as inactive or inconclusive. Unless noted, % is set by controls: 0 for no effect and ±100 for the full control effect.

SMILES	Sfp PPTase inh	Tau ThT inhib	Tau fluor cs	Tau FP inhib	G9a block	Coupling enz
CN(C)c1ccc(N2C(=O)CC(Sc3ccccc3C(=O)O)C2=O)cc1 (centres undefined)	44.7µM*	?	-21.7%	1.4%	1.41µM*	9.0
CCN(CC)CCN(C(=O)c1cccc(N2C(=O)CCC2=O)c1)c1nc2cc3c(cc2s1)OCO3	-5.9%	-1.9%	-5.4%	-3.1%	50.1µM*	-1.1
O=C(O)c1ccc(/C=C/c2ccc3cccc(O)c3n2)cc1	39.8µM*	-3.0%	-16.0%	4.4%	?	-22.6
COc1ccc(OC)c(S(=O)(=O)NCC(c2ccco2)N2CCc3ccccc32)c1 (centres undefined)	·	·	·	·	50.1µM*	·
COC(=O)c1cc2oc3ccccc3c2n1Cc1nc(-c2ccc(OC)cc2)oc1C	·	-0.2%	-14.8%	3.5%	-9.5%[59 µM]	·
O=C(O)/C(=C\c1ccc(-c2ccccc2[N+](=O)[O-])o1)c1ccccc1	-40.3%	·	·	·	?	-2.9
Oc1ccc(NC(=S)Nc2ccc(O)cc2)cc1	44.7µM*	10µM*	?	?	50.1µM*	-22.6
O=[N+]([O-])c1c(Nc2ccc(O)cc2)cc(Cl)c2nonc12	50.1µM*	·	·	·	31.6µM*	3.0
Cc1cc(/C=C2\NC(=O)N(Cc3ccc(Cl)cc3)C2=O)c(C)n1C	0.3%	?	-27.0%	?	15.8µM*	-0.6
O=C(Cc1cccs1)Nc1nnc(SCc2cccc3ccccc23)s1	8.9%	2.4%	5.7%	-0.4%	44.7µM*	-0.8
COc1ccc(-c2ccc(CCC(=O)O)n2-c2ccc(Cl)cc2C)cc1	·	-13.3%	-8.8%	-6.9%	?	·
COC(=O)CSc1nnc(-c2sc3ccccc3c2Cl)o1	-11.9%	?	-8.1%	-2.2%	12.6µM*	0.0
COc1ccc(N2CC(C(=O)N3CCN(C(=O)c4ccco4)CC3)CC2=O)cc1 (centres undefined)	0.4%	·	·	·	4.3%	0.1
Nc1nonc1NC(=O)NN=C1CCCCC1	35.5µM*	-3.6%	0.7%	-5.7%	-0.2%	4.2
O=C(COc1ccc2c(c1)OCO2)Nc1nnc(Cc2ccccc2)s1	-91.4%	·	·	·	17.8µM*	1.4
CCOC(=O)C1CCN(C(=O)Nc2c(-c3ccccc3)noc2C)CC1	11.2%	-0.9%	4.4%	8.5%	19.5%[59 µM]	-0.6
CC(C)OC(=O)CSc1nnc(-c2cnccn2)n1Cc1ccco1	-6.3%	-6.4%	-4.1%	-8.4%	-35.9%[59 µM]	3.0
CCn1c(CNC(=O)c2ccco2)nnc1SCC(=O)c1ccc(F)cc1	17.2%	·	·	·	-0.7%	-0.1
CN(C(=O)c1oc(=O)c2ccccc2c1-c1ccccc1)c1cccc(Cl)c1	·	-9.8%	-13.9%	3.0%	-29.8%[59 µM]	·
Cc1ccc(C(=O)Nc2nc(-c3cccnc3)cs2)o1	-14.3%	?	-14.9%	-7.9%	?	0.0
COc1ccc(C2CC(c3cccs3)=NN2C(=O)c2ccco2)cc1OC (centres undefined)	-9.3%	-23.1%	-19.7%	-5.6%	-3.4%[59 µM]	-0.2
Cc1ccc(S(=O)(=O)NNC(=O)Nc2ccccc2F)c(C)c1	11.8%	·	·	·	50.1µM*	·
c1ccc(CC2CCN(Cc3ccccn3)CC2)cc1	2.7%	0.5%	10.4%	2.0%	·	3.2
O=S(=O)(Nc1ccc(Cl)cn1)c1ccc2c(c1)OCCO2	·	·	·	·	0.0%[0.501 µM]	·
Cc1nn(-c2ccccc2)c(N)c1N=Nc1ccc2ccccc2c1	?	5.01µM*	15.8µM*[quencher]	1.1%	39.8µM*	-1.9
SMILES	Sfp PPTase inh	Tau ThT inhib	Tau fluor cs	Tau FP inhib	G9a block	Coupling enz
Cc1csc(SCC(=O)c2ccc(S(=O)(=O)N3CCOCC3)cc2)n1	?	?	-1.5%	1.9%	28.2µM*	-2.3
CN1CCN(c2ccc(NC(=S)NC(=O)c3cccc4c(Br)cccc34)cc2)CC1	5.7%	·	·	·	6.31µM*	2.6
Cc1nc(C)n(C(C)CNC(=O)c2cccc(Br)c2)n1 (centres undefined)	11.4%	·	·	·	20.1%[59 µM]	-0.1
O=C(Cc1cccs1)NNC(=S)NC(=O)c1ccco1	-3.1%	-13.2%	-9.9%	-10.3%	11.2µM*	0.6
COC(=O)c1sccc1S(=O)(=O)N1CCN(c2ccccc2OC)CC1	·	-9.7%	-12.4%	-1.9%	6.6%[59 µM]	·
O=[N+]([O-])c1cc(Br)cc(/C=N/n2cnnc2)c1O	18.4%	8.91µM*	-1.8%	8.0%	31.6µM*	13.6
COc1ccccc1N1CCN(C2CCN(C(=O)c3cccc(F)c3)CC2)CC1	-27.4%	-6.3%	-6.0%	-2.8%	8.91µM*	-2.2
COc1ccc(N2CCN(C(=O)c3ccc(Cl)c(S(=O)(=O)N4CCCC4)c3)CC2)cc1	5.5%	-9.6%	-5.6%	9.0%	39.8µM*	3.6
O=C(NCc1ccccc1Cl)c1cc2cccc3c2n1CCS3	·	-2.0%	?	-10.0%	2.2%[59 µM]	·
Cc1cccc(Nc2cc(C)nc3ccccc23)c1	8.5%	·	·	·	·	3.6
Fc1ccc(-c2csc(=Nc3cccc(C(F)(F)F)c3)n2Cc2ccc3c(c2)OCO3)cc1	·	0.8%	-20.0%	-0.5%	?	·
Cc1ccccc1CNC(=O)C1CCCN(c2nnc(C)c3c(C)n(-c4ccccc4)nc23)C1 (centres undefined)	-8.1%	·	·	·	56.2µM*	2.5
O=C(COc1ccc(Cl)cc1)NNC(=O)c1cccnc1	23.4%	2.4%	-0.1%	0.0%	2.6%	5.0
COC(=O)C1CN(C(=O)COc2ccc(C)cc2)c2ccccc2O1 (centres undefined)	-2.6%	·	·	·	18.7%	-1.3
CCCc1cc(=O)[nH]c(SCc2nc(-c3ccc(OC)cc3)no2)n1	·	-17.5%	-18.0%	-8.6%	9.6%[59 µM]	·
CC(=O)Nc1ccc2c(c1)nc1n2CCSC1	4.3%	?	-14.8%	-13.0%	-10.1%	0.5
Fc1ccc(SCCc2ccncc2)cc1	-0.5%	-6.1%	-0.4%	-6.2%	50.1µM*!	-0.9
CCC(CO)Oc1cc(NC(=O)c2cccc(Cl)c2)c2ncn(C(C)C)c2c1 (centres undefined)	·	·	·	·	10.3%[0.501 µM]	·
COc1ccccc1N1CCN(c2nc(C)cc(C)c2C#N)CC1	5.4%	·	·	·	10.8%	3.6
C[C@H]1c2cccc(O)c2C(O)=C2C(=O)C3(O)C(O)=C(C(N)=O)C(=O)[C@@H](N(C)C)[C@@H]3[C@@H](O)[C@@H]21 (some centres undefined)	·	·	·	·	5.01µM*	·
Cc1[nH][nH]c(=O)c1C	·	·	·	·	1.9%[0.501 µM]	·
N#CC(Cc1ccc(O)c(O)c1)C(=O)N1CCc2ccccc21 (centres undefined)	·	-7.7%	-10.6%	1.8%	7.08µM*	·
CC(C)NC(=O)CN1CCN(c2ncccn2)CC1	79.4µM*	-0.7%	3.4%	-2.6%	6.31µM*	-8.0

Bioassay records deposited in PubChem BioAssay by National Center for Advancing Translational Sciences (NCATS).
